Data reported in PubChem BioAssay (NCI).
This is part of a sample that, as a whole, favours compounds with a hit. Of some 83,000 tested, about 20% had one in any assay.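 A percent growth of 40 corresponds to 60% growth inhibition; 0 means no net growth; -100 means all cells died. Active threshold: below 10.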 Unmarked numbers belong to inactive results. Activity calls are given as the source filed them.

System: HL-60(TB) leukemia
Assay: NCI-60 one-dose screen, 48 h (100 = growth as untreated, 0 = no growth, -100 = all killed)
Conditions: 10 µM unless noted

Structure (SMILES) | growth
CN(C)S(=O)(=O)c1ccc(-c2nc(C(Cl)Cl)nc3cc(-c4ccc(F)cc4)nn23)cc1 | 6.96% (active)
CCCC(=O)NC(c1cccnc1)c1cc(C(C)=O)c2cccnc2c1O (stereo not drawn) | 24.9%
N#Cc1c(-c2ccc(Cl)cc2)nc(SCc2ccc(F)cc2)nc1N1CCNCC1 | -34.8% (active)
Clc1ccc2c(N/N=C/c3c[nH]c4ccccc34)ccnc2c1 | -34.7% (active)
CC[C@]12C=CCN3CC[C@]4(C(=C(C(=O)OC)C1)Nc1cc5c(cc14)[C@@H]1[C@H](O5)[C@@H](O)[C@@]4(CC)CC(C(=O)OC)=C5Nc6cc(OC)ccc6[C@@]56CCN1[C@@H]46)[C@@H]32 | 5.09% (active)
CC1(C)CC[C@]23CC[C@]4(C)[C@H](CC[C@@H]5[C@@]6(C)CC[C@H](N)C(C)(C)[C@@H]6CC[C@]54C)[C@H]2[C@H]1OC3 | -38.4% (active)
CC(C)NC(=O)c1cc(-c2ccc(NC(=O)Nc3ccc(F)cc3)cc2)nc2cccnc12 | 105%
CCN(CC)c1ccc(NC2=C(Cl)C(=O)c3nc(C)ccc3C2=O)cc1 | -34.6% (active)
N/C(=N\c1nc2c(Br)cccc2s1)C(Br)Br | 7% (active)
Oc1[nH]c2ccc(Cl)cc2c1N=Nc1nc(N=Nc2c(O)[nH]c3ccc(Cl)cc23)nc(N2CCOCC2)n1 | 72.2%
CNC(=O)c1cc(Oc2ccc3nc(NC(=O)c4ccc(CN5CCCN(C)CC5)c(C(F)(F)F)c4)sc3c2)ccn1 | -65.2% (active)
CCS(=O)(=O)Nc1ccc(C(=O)CC2(O)C(=O)Nc3ccccc32)cc1 (stereo not drawn) | 102%
Clc1ccc(Cc2nnc3sc(-c4cccnc4)nn23)cc1 | 97.2%
C#Cc1nc(C2=C(C)C(O)/C(=N/O)C2)cs1 (stereo not drawn) | -37.9% (active)
COc1cc(CNC(=O)Cc2ccccc2[N+](=O)[O-])ccc1OCC(=O)NO | 118%
COc1cc(OC)cc(C(=O)Nc2cccc(C#Cc3cccc4[nH]nc(N)c34)c2)c1 | 1.62% (active)
NC(=O)c1c(NC(=O)c2ccc(C(F)(F)F)cc2)sc2c1CCC(=O)C2 | 6.39% (active)
COc1ccc(Cn2cc(C#N)c(N)c2C(C)=O)cc1 | 103%
COc1cc(OC)c(/C=C/S(=O)(=O)Cc2ccc(OC)c(NCC(=O)NO)c2)c(OC)c1 | -13.5% (active)
COc1ccc2c(c1)c(CC(=O)[Se]CC(=O)O)c(C)n2C(=O)c1ccc(Cl)cc1 | 53.7%
Cc1[nH]nc2ccc(-c3nc4cnc(N5CCN(C)CC5)cn4c3Nc3ccc(F)cc3Br)cc12 | -29.6% (active)
O=S(=O)(NCCCNc1nccc(-n2cnc3ccccc32)n1)c1ccc(C(F)(F)F)cc1 | 101%
CCOC(=O)C1=C(C)N=C2Sc3ccccc3N2C1c1ccccc1 (stereo not drawn) | 61.9%
O=C1Nc2ccccc2/C1=C/c1ccc(COCC2CO2)n1-c1ccc(O)cc1 (stereo not drawn) | 103%
NC(=O)c1c(NC(=O)c2cccc(OC(F)(F)F)c2)sc2c1CCC(=O)C2 | 60%

Structure (SMILES) | growth
O=C(CSc1nc2sc3c(c2c(=O)n1-c1ccc(Cl)cc1)CCCC3)NNC(=O)Nc1ccc(Cl)c(C(F)(F)F)c1 | 6.38% (active)
Cc1sc2c(c1C)c(=O)nc1c(-c3nc(-c4ccc(F)cc4)no3)n[nH]n12 | 103%
CC(=O)Nc1cc(F)cc(-c2ccc3[nH]cc(-c4ccccc4)c3n2)c1 | 7.81% (active)
CN1CC[C@@H]2[C@@]3(C)CC[C@H](O)C(C)(C)[C@@H]3CC[C@@]2(C)[C@]2(C)CC[C@@]3(CO)CCC(C)(C)C[C@@H]3C12 (stereo partly drawn) | 79.6%
CC(=O)NC(C)(C)C(=O)N[C@@H](C)C(=O)NC(C)(C)C(=O)N[C@@H](C)C(=O)NC(C)(C)C(=O)N[C@@H](C)C(=O)N[C@@H](CCC(N)=O)C(=O)NC(C)(C)C(=O)N[C@H](C(=O)NC(C)(C)C(=O)NCC(=O)N[C@@H](CC(C)C)C(=O)NC(C)(C)C(=O)N1CCC[C@H]1C(=O)N[C@H](C(=O)NC(C)(C)C(=O)NC(C)(C)C(=O)N[C@@H](CCC(N)=O)C(=O)N[C@@H](CCC(N)=O)C(=O)N[C@H](CO)CC1CCCCC1)C(C)C)C(C)C | 10.3% [5 µM]
NS(=O)(=O)c1ccc(Nc2nc(SCc3ccccc3)nc3ccccc23)cc1 | 60.5%
COc1ccc(NC(=O)Nc2ccc3c(ccn3C(=O)c3cccc(F)c3)c2)cc1 | 85.2%
Nc1cc(F)ccc1NC(=O)c1ccc(NC(=O)C/C=C/c2cccnc2)cc1 | 13.4%
CC1=C(SCC(=O)OCCCCCC(C)C)C(=O)c2ccccc2C1=O | 86.8%
NC1C2CCC1CN(c1cnc(C(=O)Nc3cc(F)cc4cccnc34)cn1)C2 (stereo not drawn) | 9.98% (active)
CS(=O)(=O)c1ccc2c(c1)c1c(n2Cc2ccc(Cl)cc2)CCCC1 | 70.5%
COc1c([C@@H](CC(C)C)OC(C)=O)ccc2c1C(=O)OCc1cc(C)cc(O)c1O2 | 63.7%
CCOC(=O)c1c(Nc2ccccc2)nn2c(-c3ccc(Cl)cc3)ccnc12 | 86.7%
COc1ccc(N/N=C/c2c(-c3ccc(S(C)(=O)=O)cc3)nc3ccccn23)cc1 | 39.4%
O=C(Nc1ccc(F)cc1)c1cc(-c2ccc(F)cc2F)ccc1O | 0.532% (active)
O=c1oc2ccc(-c3ccc(F)cc3F)cc2c(=O)n1-c1cccc(C(F)(F)F)c1 | -32.7% (active)
CC(=O)c1c([Si](C)(C)C)c2cc(C#N)ccn2c1C(=O)c1ccc(Br)cc1 | 97.8%
O=C1Nc2ccccc2/C1=N\c1nnc(-c2ccccc2)o1 | 99.6%
CC1=Cc2ccccc2OC12C=Cc1ccccc1O2 (stereo not drawn) | 106%
C/C(=N\NC(N)=S)c1nnn(-c2ccc([N+](=O)[O-])cc2)c1C | 105%
CC(C)(C)c1ccc(C(=O)Nc2nc3ccc(O)cc3s2)cc1 | 24.8%
O=C(NNc1nc2cc(F)ccc2n2c(CN3CC4(COC4)C3)ccc12)c1cnccn1 | -30.1% (active)
C=C(C)[C@@H]1CC[C@]2(COP(=O)(OCC)OCC)CC[C@]3(C)[C@H](CC[C@@H]4[C@@]5(C)CCCNC(C)(C)[C@@H]5CC[C@]43C)[C@@H]12 | -56.4% (active)
CCc1cccc2c3c(sc12)C(c1ccc(Cl)cc1)C(C#N)=C(/N=C/c1ccc(Cl)cc1)O3 (stereo not drawn) | -6.78% (active)
CS(=O)(=O)c1ccc(/C(=N/N=C(N)N)c2ccc(Cl)cc2)cc1 | 80%

Structure (SMILES) | growth
N#Cc1nc(-c2ccc(Cl)cc2)oc1N1CCC(S(=O)(=O)N2CCOCC2)CC1 | 112%
CC1(C)[C@@H](O)CC[C@]2(C)[C@H]3CC[C@@H]4[C@H]5[C@H](C(=O)/C=C\c6ccncc6)CC[C@]5(O)CC[C@@]4(C)[C@]3(C)CC[C@@H]12 | 26.4%
COc1ccccc1/C=C/C(=O)c1nnn(-c2ccc(F)cc2)c1C | 31.9%
Cc1ccc(-c2nnc3sc(C4=Cc5ccccc5OC=C4)nn23)cc1 | 85%
Cc1ccc(C2CC(c3ccc(Nc4nc(NCCO)nc(Nc5ccc(Cl)cc5)n4)cc3)=Nc3c(N)nc(N)nc3N2)cc1 (stereo not drawn) | 10.2%
O=C(CN1CCN(c2cc(=O)n(-c3ccccc3)c3ccccc23)CC1)Nc1ccc([N+](=O)[O-])cc1 | 85%
Cn1cc(-c2cc3ncnc(Nc4ccc(NC(=O)Nc5cc(C(C)(C)C)on5)cc4)c3s2)cn1 | 13.6%
COc1cc(C2N=C(NNc3ccccc3)NC(C)=C2C(C)=O)ccc1O (stereo not drawn) | 92.3%
O=S(=O)(Nc1ccc2c(c1)OC(F)(F)O2)c1ccc(-c2cnc(C3CC3)o2)cc1 | 3.85% (active)
CN1CCN(c2ccc(Nc3nc(NCCCNS(=O)(=O)c4ccc(Cl)cc4)c4sccc4n3)cc2)CC1 | -43.7% (active)
COCCNc1ccc2ncc(C#Cc3cncc(C(=O)Nc4ccc(CN5CCN(C)CC5)c(C(F)(F)F)c4)c3)n2n1 | 0.694% (active)
Clc1cccc(/C=N/Nc2nc(N/N=C/c3cccc(Cl)c3)nc(N3CCOCC3)n2)c1 | -9.74% (active)
COc1cc(/C=N/Nc2ccnc3cc(Cl)ccc23)cc(OC)c1O | -44.6% (active)
CCNC(=O)Oc1ccc(/C(=C(/C)c2ccccc2)c2ccc(OCCN3CCCCCC3)cc2)cc1 | -19.2% (active)
COc1cc(-c2ccc3ncnc(NC(C)c4ccccc4)c3c2)cnc1OC (stereo not drawn) | 43.2%
CS(=O)(=O)c1ccc(-c2nc3ccccn3c2-c2nc3ccc([N+](=O)[O-])cc3[nH]2)cc1 | 95.7%
CCNC(=O)N1CCc2cc(OC)c(OCCc3ccc(OC)c(N)c3)cc2C1c1cc(C)c(C)cc1C (stereo not drawn) | 22.1%
CC1(C)CC[C@]23CC[C@]4(C)[C@H](CC[C@@H]5[C@@]6(C)CCCN(CO)C(C)(C)[C@@H]6CC[C@]54C)[C@H]2[C@H]1OC3 | 36.6%
CNC(=O)c1cc(N2CCc3cc(NC(=O)Nc4ccc(N5CCOCC5)c(C(F)(F)F)c4)ccc32)ccn1 | 13%
CCOP(=O)(OCC)OC[C@]12CCC(C)(C)CC1C1=CC[C@@H]3[C@@]4(C)CCCNC(C)(C)[C@@H]4CC[C@@]3(C)[C@]1(C)CC2 (stereo partly drawn) | 34.7%
CC(C)NC(=O)c1cc(-c2ccc(NC(=O)Nc3ccc(F)c(C(F)(F)F)c3)cc2)nc2cccnc12 | 109%
NC(N)=Nc1ccc(Oc2cccc(Nc3ccc(Br)c(C(F)(F)F)c3)c2)cn1 | -62.9% (active)
NS(=O)(=O)c1ccc(Nc2nc(N/N=C/c3ccc(C(F)(F)F)cc3)nc(Nc3ccccc3)n2)cc1 | 48.9%
